Test results taken from the supplement of paper PMC10121225.

Test system: hN + hpA co-culture (H1 iNGN2 human neurons + human primary astrocytes)
Experiment: presynaptic density (SYNAPSIN1 puncta per MAP2 neurite area), Z-score vs DMSO controls; higher = more presynaptic puncta (synapse-promoting)
Conditions: 3 µM; 72 h
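Note: immunostained co-cultures imaged by high-content microscopy, Z-score per plate against mean and SD of 0.1% DMSO wells, compounds added on differentiation day 18, analysed day 21.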

Row | SMILES | presynaptic density (Z-score)
1 | N#Cc1ccc(C(c2ccc(C#N)cc2)n2cncn2)cc1 | 0.0621
2 | CC(=O)c1cc([N+](=O)[O-])c(Sc2ccc(F)cc2F)s1 | 0.25
3 | Cc1ccc(-c2cc(C(F)(F)F)nn2-c2ccc(S(N)(=O)=O)cc2)cc1 | -0.625
4 | COc1ccc(CNCc2cccc3ccccc23)cc1 | -1.02
